Source: ChEMBL document CHEMBL3433997, “St. Jude Leishmania screening dataset” (2016)

biological target: Solute carrier family 2, facilitated glucose transporter member 1 (Homo sapiens) (UniProt P11166); experiment: ST_JUDE_LEISH: Cytotoxicity at 2uM final concentration against transgenic Leishmania Mexicana promastigotes LmGLUT1 that are glucose transport deficient and complemented with the human glucose transporter GLUT1. Activity is measured by DNA content using SYBR green in vitro; format: functional
Sequence (P11166 whole entry): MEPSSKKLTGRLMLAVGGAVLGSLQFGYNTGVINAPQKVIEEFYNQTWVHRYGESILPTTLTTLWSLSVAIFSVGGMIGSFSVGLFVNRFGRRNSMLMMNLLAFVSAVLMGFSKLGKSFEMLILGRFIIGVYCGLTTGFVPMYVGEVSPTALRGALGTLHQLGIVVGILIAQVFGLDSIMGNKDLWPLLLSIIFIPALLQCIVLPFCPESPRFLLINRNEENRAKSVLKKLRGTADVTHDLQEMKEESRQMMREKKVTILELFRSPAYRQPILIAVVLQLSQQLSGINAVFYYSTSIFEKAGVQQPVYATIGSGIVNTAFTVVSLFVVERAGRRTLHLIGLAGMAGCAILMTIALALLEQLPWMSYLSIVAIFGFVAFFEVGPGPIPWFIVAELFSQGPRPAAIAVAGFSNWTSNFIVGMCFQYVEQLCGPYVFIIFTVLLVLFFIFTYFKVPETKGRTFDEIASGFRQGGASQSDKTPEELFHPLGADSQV

Row | SMILES | inhibition [%]
1 | CN1CCN(c2ccnc3ccc(NC(=O)Nc4ccc(Cl)cc4)cc23)CC1 | -1.11
2 | Cc1ccc(Cn2nc(N3CCNCC3)ccc2=O)cc1NC(=O)Nc1ccc(-c2ccccc2)cc1 | 1.5
3 | CCCC(=O)Nc1ccc(Cl)c(NC(=O)COc2cc(C)ccc2C(C)C)c1 | 9.77
4 | CN(Cc1ccccc1)C(=O)CCNS(=O)(=O)c1cc(Br)cnc1N | 2.6
5 | CC1CCCN1Cc1ccc(-c2ccc3c(=O)cc(CCc4cccc(F)c4F)n(CC(=O)N(C)Cc4ccc(-c5ccc(C(F)(F)F)cc5)cc4)c3n2)cc1 (centres undefined) | -0.63
6 | CCC(NCc1ccc(-c2cncc(C(=O)NCC(C)C)c2)cc1)c1ccccc1 (centres undefined) | 7.89
7 | O=C(COc1cccc([N+](=O)[O-])c1)Nc1ccc(-c2nc3ccccc3[nH]2)cc1 | 1.62
8 | COc1cc(NC(=O)c2sc(-c3ccc(Cl)cc3)cc2NC(=O)c2cccnc2)ccc1OCCN1CCCC1 | 4.28
9 | O=C(Nc1cccc(-c2ccc(-c3nc4cc(C(F)(F)F)ccc4[nH]3)cc2)c1)c1csnn1 | 5.44
10 | CCOc1ccccc1NC(=O)Nc1ccc2c(c1)CCN(C1CCC1)CC2 | 9.64
11 | NC1=NC(c2ccccc2)(c2ccccc2)C(=O)N1Cc1ccc(-c2ccncc2)cc1 | 8.4
12 | CCOC(=O)c1ccc2[nH]c(-c3ccc(C(=O)NCc4ccc(C(C)(C)C)cc4)cc3)nc2c1 | 4.63
13 | Cc1cc(C(F)(F)F)n2nc(C(=O)N(Cc3cncn3Cc3ccccc3F)CC3CC3)cc2n1 | -1.46
14 | COc1cc(Cc2cnc(N)nc2N)c2ccsc2c1OC | 4.16
15 | CC(C)(CNC(=O)/C=C/c1ccc(C(F)(F)F)cc1)CNc1cc(=O)c2ccccc2[nH]1 | 1.07
16 | Cc1cccc2nc(-c3ccc(-c4cccc(NCc5cn6cccnc6n5)c4)cc3)[nH]c12 | 2.03
17 | O=c1cc(NCCCNC(CNCCc2ccccc2)c2cc(Br)cc(Br)c2)[nH]c2ccccc12 (centres undefined) | 2.57
18 | O=C(N[C@@H](Cc1ccccc1)C(=O)NC1CCCc2ccccc21)c1ccc(O)c(-c2cccc(C(F)(F)F)c2)c1 (some centres undefined) | -3.38
19 | Cc1cc2c(NC(=O)NC3CCN(Cc4ccc(Cl)c(Cl)c4)CC3)cccc2cn1 | 0.94
20 | CNC(=O)Cc1ccc(C(=O)Nc2cccc(-c3cccc(-c4nc5cccc(C)c5[nH]4)c3)c2)cc1 | -2.05
21 | O=C(Nc1ccc(OC2CCN(Cc3ccsc3)C2)c(Cl)c1)c1ccco1 (centres undefined) | 0.28
22 | COc1ccc(-c2nc(NC(=O)Cc3ccc(OC)c(OC)c3)sc2C)cc1 | 1.75
23 | COc1ccc(-c2cnc3[nH]cc(-c4ccc(CCC(=O)O)cc4)c3c2)cn1 | 5.06
24 | OC1CCCN(Cc2ccc(-c3cccc(-c4nc5cc(F)ccc5[nH]4)c3)cc2)C1 (centres undefined) | 7.7

biological target: Hexose transporter 1 (Plasmodium falciparum) (UniProt O97467); experiment: ST_JUDE_LEISH: Cytotoxicity at 2uM final concentration against transgenic Leishmania Mexicana promastigotes LmPfHT that are glucose transport deficient and complemented with the Plasmodium falciparum hexose transporter. Activity is measured by DNA content using SYBR green in vitro; format: functional

Row | SMILES | inhibition [%]
25 | CS(=O)(=O)Nc1cccc(-c2cnc3[nH]cc(-c4cccc(CN)c4)c3c2)c1 | 3.29
26 | Cc1cc(N2CCCC2)nc(Nc2ccc(NC(=O)c3ccc(Br)o3)cc2)n1 | 9.42
27 | COc1ccc(C)cc1NC(=O)CSc1nc2cccnc2n1C1CCCCC1 | 4.88
28 | Cc1cccc(CNc2nc(C)cc(N[C@@H](Cc3ccccc3)C(=O)NCCc3ccccc3)n2)c1 | 3.72
29 | O=C1CCCN1CCCNCc1ccc(-c2ccc(-c3nc4cc(C(F)(F)F)ccc4[nH]3)cc2)cc1 | 2.91
30 | Cc1cccc2nc(-c3ccc(-c4ccc(CN5CCC(C(N)=O)CC5)cc4)cc3)[nH]c12 | 5.37
31 | C[C@H](N[C@H]1CCCc2c1[nH]c1ccc(Br)cc21)c1ccccc1 | 0.78
32 | Nc1ccc(-c2ccc(NC(=O)Nc3ccccc3)cc2)cn1 | 2.5
33 | NC(=O)C1CCN(Cc2ccc(-c3ccc(-c4nc5cc(F)ccc5[nH]4)cc3)cc2)CC1 | 12.7
34 | CN1CCN(c2ccnc3ccc(NC(=O)Nc4cccc5ccccc45)cc23)CC1 | -0.09
35 | CC1CN(c2cnn(C/C=C/c3ccc(NC(=O)c4ccc5nonc5c4)cc3)c(=O)c2Cl)CC(C)N1 (centres undefined) | 4.17
36 | CN(C)CCOc1ccc(-c2cc(-c3ccncc3)c(-c3ccc(Cl)c(O)c3)[nH]2)cc1 | 1.71
37 | OC(CNCc1ccccc1)c1cc(OCc2ccccc2)cc(OCc2ccccc2)c1 (centres undefined) | -1.19
38 | CC(C)=CC1C(C(=O)n2c(=N)[nH]c3ccccc32)C1(C)C (centres undefined) | 7.8
39 | COCCNCc1ccc(-c2ccc3c(Nc4ccc(Cl)cc4F)ccnc3c2)o1 | 2.3
40 | CCOc1ccccc1C1C(C(=O)C(C)(C)C)N2c3ccc(Br)cc3C=CC2C12C(=O)c1ccccc1C2=O (centres undefined) | 76.5
41 | CN1CCN(c2ccnc3ccc(NC(=O)Nc4ccc(Cl)cc4)cc23)CC1 | -0.83
42 | Cc1ccc(Cn2nc(N3CCNCC3)ccc2=O)cc1NC(=O)Nc1ccc(-c2ccccc2)cc1 | 2.27
43 | CCCC(=O)Nc1ccc(Cl)c(NC(=O)COc2cc(C)ccc2C(C)C)c1 | 8.41
44 | CN(Cc1ccccc1)C(=O)CCNS(=O)(=O)c1cc(Br)cnc1N | 3.87

Row | SMILES | inhibition [%]
45 | CC1CCCN1Cc1ccc(-c2ccc3c(=O)cc(CCc4cccc(F)c4F)n(CC(=O)N(C)Cc4ccc(-c5ccc(C(F)(F)F)cc5)cc4)c3n2)cc1 (centres undefined) | -4.81
46 | CCC(NCc1ccc(-c2cncc(C(=O)NCC(C)C)c2)cc1)c1ccccc1 (centres undefined) | 7.18
47 | O=C(COc1cccc([N+](=O)[O-])c1)Nc1ccc(-c2nc3ccccc3[nH]2)cc1 | 2.12
48 | COc1cc(NC(=O)c2sc(-c3ccc(Cl)cc3)cc2NC(=O)c2cccnc2)ccc1OCCN1CCCC1 | 4.76
49 | O=C(Nc1cccc(-c2ccc(-c3nc4cc(C(F)(F)F)ccc4[nH]3)cc2)c1)c1csnn1 | 8
50 | CCOc1ccccc1NC(=O)Nc1ccc2c(c1)CCN(C1CCC1)CC2 | 6.1
51 | NC1=NC(c2ccccc2)(c2ccccc2)C(=O)N1Cc1ccc(-c2ccncc2)cc1 | 6.36
52 | CCOC(=O)c1ccc2[nH]c(-c3ccc(C(=O)NCc4ccc(C(C)(C)C)cc4)cc3)nc2c1 | 2.27
53 | Cc1cc(C(F)(F)F)n2nc(C(=O)N(Cc3cncn3Cc3ccccc3F)CC3CC3)cc2n1 | -0.8
54 | COc1cc(Cc2cnc(N)nc2N)c2ccsc2c1OC | 3.31
55 | CC(C)(CNC(=O)/C=C/c1ccc(C(F)(F)F)cc1)CNc1cc(=O)c2ccccc2[nH]1 | -1.76
56 | Cc1cccc2nc(-c3ccc(-c4cccc(NCc5cn6cccnc6n5)c4)cc3)[nH]c12 | 0.59
57 | O=c1cc(NCCCNC(CNCCc2ccccc2)c2cc(Br)cc(Br)c2)[nH]c2ccccc12 (centres undefined) | 3.4
58 | O=C(N[C@@H](Cc1ccccc1)C(=O)NC1CCCc2ccccc21)c1ccc(O)c(-c2cccc(C(F)(F)F)c2)c1 (some centres undefined) | -1.1
59 | Cc1cc2c(NC(=O)NC3CCN(Cc4ccc(Cl)c(Cl)c4)CC3)cccc2cn1 | -0.05
60 | CNC(=O)Cc1ccc(C(=O)Nc2cccc(-c3cccc(-c4nc5cccc(C)c5[nH]4)c3)c2)cc1 | -0.87
61 | O=C(Nc1ccc(OC2CCN(Cc3ccsc3)C2)c(Cl)c1)c1ccco1 (centres undefined) | 1.35
62 | COc1ccc(-c2nc(NC(=O)Cc3ccc(OC)c(OC)c3)sc2C)cc1 | 3.07
63 | COc1ccc(-c2cnc3[nH]cc(-c4ccc(CCC(=O)O)cc4)c3c2)cn1 | 4.52
64 | OC1CCCN(Cc2ccc(-c3cccc(-c4nc5cc(F)ccc5[nH]4)c3)cc2)C1 (centres undefined) | 7.1
